The campaign covered roughly 5,500 compounds. About 2,000 (36%) were called active. Inconclusive results (about 18%) are left out. No stated cut-off is given here; in the data, active means normalized growth mostly below about 0.91 (no sharp cut-off); inconclusive means no clear call, values can overlap the other calls; inactive means mostly above about 0.92. The list shows a part of the results.
Test: chemical genetic growth profiling, strain panel (AID 1159580);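 further: tested at 20 µM; growth read once vehicle control cultures reached saturation at 30 °C; 1 = growth at the plate median or of vehicle wells; lower values mean less growth of the strain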
Conditions: growth OD

Measured: normalized growth

COc1cc(-c2coc3cc(OCc4ccccc4)c(OC)c(O)c3c2=O)cc(OCc2ccccc2)c1OC
inactive: S. cerevisiae deletion strains, locus YAL013W, strain DEP1, active compounds read low 1.04 | S. cerevisiae deletion strains, locus YBR021W, strain FUR4, active compounds read low 1.01 | S. cerevisiae deletion strains, locus YBR229C, strain ROT2, active compounds read low 0.995 | S. cerevisiae deletion strains, locus YCL029C, strain bik1, active compounds read low 0.981 | S. cerevisiae deletion strains, locus YDL035C, strain GPR1, active compounds read low 1.03 | S. cerevisiae deletion strains, locus YDL074C, strain BRE1, active compounds read low 1.02 | S. cerevisiae deletion strains, locus YDL101C, strain DUN1, active compounds read low 0.99 | S. cerevisiae deletion strains, locus YDL185W, strain tfp1, active compounds read low 0.989 | S. cerevisiae deletion strains, locus YDL192W, strain arf1, active compounds read low 0.981 | S. cerevisiae deletion strains, locus YDR101C, strain arx1, active compounds read low 0.991 | S. cerevisiae deletion strains, locus YDR150W, strain NUM1, active compounds read low 1.01 | S. cerevisiae deletion strains, locus YDR162C, strain NBP2, active compounds read low 1.02 | S. cerevisiae deletion strains, locus YDR318W, strain mcm21, active compounds read low 0.992 | S. cerevisiae deletion strains, locus YDR388W, active compounds read low 0.981 | S. cerevisiae deletion strains, locus YDR502C, strain sam2, active compounds read low 0.991 | S. cerevisiae deletion strains, locus YEL061C, strain CIN8, active compounds read low 1.01 | S. cerevisiae deletion strains, locus YER110C, active compounds read low 0.974 | S. cerevisiae deletion strains, locus YER155C, strain BEM2, active compounds read low 0.999 | S. cerevisiae deletion strains, locus YER167W, strain BCK2, active compounds read low 1 | S. cerevisiae deletion strains, locus YGL078C, strain dbp3, active compounds read low 0.988 | S. cerevisiae deletion strains, locus YGL086W, strain mad1, active compounds read low 0.975 | S. cerevisiae deletion strains, locus YGL248W, strain PDE1, active compounds read low 0.973 | S. cerevisiae deletion strains, locus YGR078C, strain PAC10, active compounds read low 1 | S. cerevisiae deletion strains, locus YGR135W, strain pre9, active compounds read low 0.986 | S. cerevisiae deletion strains, locus YGR229C, strain SMI1, active compounds read low 1.04 | S. cerevisiae deletion strains, locus YGR252W, strain gcn5, active compounds read low 1.07 | S. cerevisiae deletion strains, locus YHR030C, strain SLT2, active compounds read low 0.989 | S. cerevisiae deletion strains, locus YHR079C, strain IRE1 (second series), active compounds read low 0.98 | S. cerevisiae deletion strains, locus YHR094C, strain hxt1, active compounds read low 0.978 | S. cerevisiae deletion strains, locus YHR129C, strain ARP1, active compounds read low 0.986 | S. cerevisiae deletion strains, locus YHR200W, strain rpn10, active compounds read low 0.988 | S. cerevisiae deletion strains, locus YIL066C, strain RNR3, active compounds read low 0.982 | S. cerevisiae deletion strains, locus YIL073C, strain SPO22, active compounds read low 0.969 | S. cerevisiae deletion strains, locus YIL125W, strain kgd1, active compounds read low 0.984 | S. cerevisiae deletion strains, locus YIR030C, strain dcg1, active compounds read low 0.988 | S. cerevisiae deletion strains, locus YJL095W, strain BCK1, active compounds read low 0.972 | S. cerevisiae deletion strains, locus YJL134W, strain LCB3, active compounds read low 0.993 | S. cerevisiae deletion strains, locus YJL168C, strain set2, active compounds read low 0.977 | S. cerevisiae deletion strains, locus YJL187C, strain SWE1 (second series), active compounds read low 0.968 | S. cerevisiae deletion strains, locus YJR043C, strain POL32, active compounds read low 1.04 | S. cerevisiae deletion strains, locus YJR075W, strain HOC1, active compounds read low 1.01 | S. cerevisiae deletion strains, locus YKL009W, strain mrt4, active compounds read low 0.968 | S. cerevisiae deletion strains, locus YKL068W, active compounds read low 0.992 | S. cerevisiae deletion strains, locus YKL085W, strain MDH1 (second series), active compounds read low 1.03 | S. cerevisiae deletion strains, locus YKL085W, strain MDH1, active compounds read low 1.03 | S. cerevisiae deletion strains, locus YKL190W, strain CNB1, active compounds read low 1.01 | S. cerevisiae deletion strains, locus YKR001C, strain vps1, active compounds read low 0.964 | S. cerevisiae deletion strains, locus YLR039C, strain RIC1, active compounds read low 1.05 | S. cerevisiae deletion strains, locus YLR058C, strain SHM2, active compounds read low 0.989 | S. cerevisiae deletion strains, locus YLR102C, strain apc9, active compounds read low 0.98 | S. cerevisiae deletion strains, locus YLR262C, strain YPT6, active compounds read low 1.08 | S. cerevisiae deletion strains, locus YLR268W, strain sec22, active compounds read low 0.967 | S. cerevisiae deletion strains, locus YLR330W, strain CHS5, active compounds read low 0.994 | S. cerevisiae deletion strains, locus YLR342W, strain FKS1 (second series), active compounds read low 1.02 | S. cerevisiae deletion strains, locus YLR371W, strain rom2, active compounds read low 0.97 | S. cerevisiae deletion strains, locus YLR418C, strain cdc73, active compounds read low 0.983 | S. cerevisiae deletion strains, locus YML016C, strain PPZ1, active compounds read low 0.991 | S. cerevisiae deletion strains, locus YML032C, strain rad52, active compounds read low 1 | S. cerevisiae deletion strains, locus YML124C, strain tub3, active compounds read low 0.983 | S. cerevisiae deletion strains, locus YMR078C, strain ctf18, active compounds read low 0.975 | S. cerevisiae deletion strains, locus YMR223W, strain ubp8, active compounds read low 0.99 | S. cerevisiae deletion strains, locus YMR307W, strain GAS1, active compounds read low 1.12 | S. cerevisiae deletion strains, locus YNL067W, strain RPL9B, active compounds read low 0.984 | S. cerevisiae deletion strains, locus YNL233W, strain BNI4, active compounds read low 0.977 | S. cerevisiae deletion strains, locus YNL250W, strain rad50, active compounds read low 0.971 | S. cerevisiae deletion strains, locus YNL271C, strain bni1, active compounds read low 0.981 | S. cerevisiae deletion strains, locus YNL298W, strain CLA4, active compounds read low 0.982 | S. cerevisiae deletion strains, locus YNL307C, strain MCK1, active compounds read low 0.969 | S. cerevisiae deletion strains, locus YNL322C, strain KRE1, active compounds read low 0.999 | S. cerevisiae deletion strains, locus YNR052C, strain pop2, active compounds read low 0.991 | S. cerevisiae deletion strains, locus YOL006C, strain TOP1, active compounds read low 0.936 | S. cerevisiae deletion strains, locus YOL012C, strain htz1 0.883 | S. cerevisiae deletion strains, locus YOL147C, strain pex11, active compounds read low 0.989 | S. cerevisiae deletion strains, locus YOR061W, strain CKA2, active compounds read low 0.989 | S. cerevisiae deletion strains, locus YOR069W, strain VPS5, active compounds read low 0.99 | S. cerevisiae deletion strains, locus YOR136W, strain idh2, active compounds read low 0.98 | S. cerevisiae deletion strains, locus YOR144C, strain elg1, active compounds read low 1 | S. cerevisiae deletion strains, locus YOR184W, strain ser1, active compounds read low 0.979 | S. cerevisiae deletion strains, locus YOR316C, strain cot1, active compounds read low 0.981 | S. cerevisiae deletion strains, locus YPL055C, strain LGE1, active compounds read low 0.987 | S. cerevisiae deletion strains, locus YPR119W, strain clb2, active compounds read low 0.981 | S. cerevisiae deletion strains, locus YPR141C, strain kar3, active compounds read low 0.963 | S. cerevisiae deletion strains, locus YPR163C, strain tif3, active compounds read low 0.989 | S. cerevisiae deletion strains, locus YPR167C, strain met16, active compounds read low 0.988 | S. cerevisiae deletion strains, strain wtn01, active compounds read low 0.981 | S. cerevisiae strains, strain wild type, active compounds read low 1
